Reference: the supplement of paper PMC6555819

How the values were obtained:
Experiment in all cases: PBM binding z-score (relative to random genomic background probes); higher = stronger binding; sequences stand for … in GC…GCGATTGACAGCGTAGAATGAAGG
[1] = tested on: FXR:RXRa (NR concentration 270 nM, RXRa partner concentration 90 nM)
Procedure, shortened: (§1)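 Binding buffer was PBS pH 7.4 with 2% milk, 0.02% Triton X-100, 1 mM DTT, 0.2 mg/mL BSA and 0.4 mg/ml salmon testes DNA. In it, ligand-free nuclear receptor dimers were incubated 1 h on custom Agilent 4×180K protein-binding microarrays carrying double-stranded probes. Antibodies against each partner (one per run) detected binding, and z-scores were calculated against random background probes after regression normalization of scanned fluorescence.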

[2] = tested on: LXRa:RXRa (NR concentration 270 nM, RXRa partner concentration 90 nM)
Procedure, shortened: as §1

[3] = tested on: LXRa homodimer (NR concentration 270 nM)
Procedure, shortened: as §1

[4] = tested on: LXRb:RXRa (NR concentration 270 nM, RXRa partner concentration 90 nM)
Procedure, shortened: as §1

[5] = tested on: LXRb homodimer (NR concentration 270 nM)
Procedure, shortened: as §1

[6] = tested on: PPARa:RXRa (NR concentration 270 nM, RXRa partner concentration 90 nM)
Procedure, shortened: as §1

[7] = tested on: PPARg:RXRa (NR concentration 180 nM, RXRa partner concentration 90 nM)
Procedure, shortened: as §1

[8] = tested on: PPARg:RXRa 270nM:90nM, anti-RXR (NR concentration 270 nM, RXRa partner concentration 90 nM)
Procedure, shortened: as §1

[9] = tested on: PPARg:RXRa 30nM:10nM, anti-RXR (NR concentration 30 nM, RXRa partner concentration 10 nM)
Procedure, shortened: as §1

[10] = tested on: PPARg:RXRa 90nM:30nM, anti-RXR (NR concentration 90 nM, RXRa partner concentration 30 nM)
Procedure, shortened: as §1

[11] = tested on: PPARg:RXRa DBDmut IVT, anti-RXR (DBD mutation: RXRa K156A/R161A, NR concentration 270 nM, RXRa partner concentration 90 nM)
Procedure, shortened: as §1

[12] = tested on: PPARg:RXRa IVT, anti-PPARg (NR concentration 270 nM, RXRa partner concentration 90 nM)
Procedure, shortened: as §1

[13] = tested on: PPARg DBDmut:RXRa IVT, anti-PPARg (DBD mutation: PPARg1 K132A/R137A, NR concentration 270 nM, RXRa partner concentration 90 nM)
Procedure, shortened: as §1

[14] = tested on: PPARg DBDmut IVT, anti-PPARg (DBD mutation: PPARg1 K132A/R137A, NR concentration 270 nM)
Procedure, shortened: as §1

[15] = tested on: PPARg homodimer (NR concentration 180 nM)
Procedure, shortened: as §1

[16] = tested on: PXR:RXRa (NR concentration 270 nM, RXRa partner concentration 90 nM)
Procedure, shortened: as §1

[17] = tested on: PXR homodimer (NR concentration 270 nM)
Procedure, shortened: as §1

[18] = tested on: RARa:RXR (NR concentration 270 nM, RXRa partner concentration 90 nM)
Procedure, shortened: as §1

[19] = tested on: RARa homodimer (NR concentration 270 nM)
Procedure, shortened: as §1

[20] = tested on: RARb:RXRa (NR concentration 270 nM, RXRa partner concentration 90 nM)
Procedure, shortened: as §1

Row | Sequence | PBM binding z-score [1] | PBM binding z-score [2] | PBM binding z-score [3] | PBM binding z-score [4] | PBM binding z-score [5] | PBM binding z-score [6] | PBM binding z-score [7] | PBM binding z-score [8] | PBM binding z-score [9] | PBM binding z-score [10] | PBM binding z-score [11] | PBM binding z-score [12] | PBM binding z-score [13] | PBM binding z-score [14] | PBM binding z-score [15] | PBM binding z-score [16] | PBM binding z-score [17] | PBM binding z-score [18] | PBM binding z-score [19] | PBM binding z-score [20]
1 | CGTCCAAGGTCAGACAGGTCAGTGAATGCCGAGT | 5.43 | 4.15 | 1.39 | 3.43 | 0.134 | 4.25 | 2.72 | 3.38 | 0.54 | 1.85 | 2.43 | 2.79 | -0.527 | -0.665 | 2.82 | 4.38 | 6.4 | 4.28 | 0.847 | 4.93
2 | TCTAGTTGGTCAAACGTCACACACTCGAAATGCG | 0.778 | 0.664 | 0.422 | 0.693 | 0.281 | 2.06 | 3.61 | 4.92 | 4.37 | 5.13 | 3.29 | 2.32 | 0.65 | 1.11 | 1.05 | 0.699 | 0.241 | 0.948 | 0.646 | 1.2
3 | ATTGAAAGGTCGTGAGGTGAGTATACAGAAAGGC | 5.67 | 4.67 | 0.73 | 3.49 | 1.2 | 5.38 | 4.88 | 5.01 | 2.23 | 3.64 | 0.728 | 3.15 | 1.53 | 1.68 | 2.07 | 3.07 | 0.914 | 4.27 | 1.15 | 4.3
4 | GCTAGTTGGACAGTAAAAGGTCACACACCGGTCG | 2.82 | 4.25 | 4.25 | 4.22 | 0.188 | 4.4 | 2.61 | 3.78 | 1.89 | 3.36 | 0.431 | 2.16 | -0.417 | -0.407 | 3.24 | 4.68 | 1.09 | 5.53 | 1.25 | 3.95
5 | ACAGACAGGTGAGTGAAGGTAACTCCGCTGGACG | 0.216 | -0.067 | -0.195 | -0.498 | -0.566 | 0.0372 | 0.503 | -0.251 | 0.0064 | -0.389 | 0.529 | 0.681 | -0.384 | -0.279 | -0.155 | -0.132 | -0.203 | 0.0904 | -0.274 | 0.621
6 | ATCGAAAGGTCGACGAGGTGACTATACACCGTTT | 4.76 | 3.44 | 0.283 | 3.17 | 0.252 | 4.53 | 3.26 | 3.2 | 1.22 | 2.33 | 1.03 | 2.4 | 1.08 | 0.608 | 1.89 | 3.44 | 0.829 | 3.99 | 0.449 | 4.01
7 | ATCGAAAGCTCGAAGGTGAGTATACCCACCCGAA | -0.601 | -0.626 | -0.677 | -0.458 | -0.832 | -0.531 | 0.476 | -0.226 | -0.209 | -0.372 | -0.94 | -0.157 | 0.15 | -0.14 | -1.31 | -0.547 | -0.343 | -0.558 | -0.499 | 0.055
8 | TCTTGTAGATCAAGCAGGTTAAGCAAGCCTGAGT | 0.175 | 0.151 | -0.473 | 0.104 | -0.672 | 0.618 | -0.429 | 1.09 | 2.44 | 1.39 | 1.65 | 0.529 | -0.37 | -0.0257 | -0.443 | 0.0788 | -0.00179 | 0.628 | -0.655 | 0.278
9 | TAGCCTAGGTCATTCAGTGGCCAGTATAGAAAGC | 4.21 | 3.55 | 0.592 | 2.39 | 0.554 | 3.44 | 1.95 | 2.24 | 0.522 | 1.51 | 1.37 | 2.7 | 0.204 | -0.521 | 1.28 | 1.66 | -0.355 | 2.22 | -0.566 | 3.65
10 | CCTTGTTGGTCAAGGTCACACACGCTATAGGTAC | 4.42 | 3.87 | 2.19 | 3.91 | 0.763 | 4.27 | 3.05 | 3.47 | 1.21 | 2.69 | 2.48 | 3.71 | 1.18 | 0.66 | 2.49 | 4.23 | 1.5 | 4.45 | 1.4 | 4.3
11 | ACTATTAGTTGATACGAGGGCAACCGATAGGTTG | 0.829 | 0.48 | 0.407 | 0.266 | 0.576 | 0.327 | 0.752 | 0.283 | 0.308 | 0.272 | 0.641 | 1.17 | 1.01 | 1.4 | 0.764 | 1.34 | 0.799 | 0.922 | 0.828 | 1.28
12 | GCATATAGGTAATACAAGGTGAAAGGCCGATTGT | 0.496 | 1.99 | 0.36 | 0.488 | -0.248 | 1.97 | 2.16 | 2.86 | 1.05 | 2.2 | 3.82 | 3.44 | 0.554 | 0.825 | 0.878 | 0.592 | 0.222 | 1.66 | 0.91 | 0.547
13 | AATACACGGTCATCGTAGGCCAGAGTACGCACAG | 1.37 | 3.15 | 2.68 | 0.586 | 0.643 | 0.606 | 1.15 | 0.51 | 0.35 | 0.546 | 0.462 | 1.62 | 0.948 | 0.51 | 0.841 | 0.356 | 0.177 | 0.83 | 0.727 | 2.83
14 | CGTCCAAGGTCAAGGTCAGTGAAAGAGACTCGAA | 7.52 | 5.66 | 1.09 | 4.51 | 0.985 | 6.12 | 6.53 | 6.21 | 2.56 | 4.65 | 3.52 | 4.76 | 0.429 | 0.164 | 4.38 | 4.81 | 1.28 | 5.07 | 1.75 | 5.75
